HT1080 IDH1KD tx = kills HT-1080 cells with IDH1 knockdown; 360,000 compounds, 2% hits; Potency, µM (doses to about 46.1 µM), actives largely listed as cytotoxic; AID 686971; HT-1080 IDH1 knockdown viability, ATP luminescence, 48 h
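Viability of IDH1-knockdown HT-1080 fibrosarcoma cells was assessed by CellTiter-Glo after 48 h at 37 °C with titrated compound; concentration-effect curves were classified by fit quality and response size.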
IL1B secr inh = inhibitors of inflammasome signaling (IL-1 beta secretion); THP-1 LPS/ATP IL-1B secretion, AlphaLISA, 16 h; stronger effect = lower value; AID 743279; activity change, % at 57.5 µM; 360,000 compounds, 4.7% hits; in the data active = activity change below about -50%; inconclusive = mostly about -30% to -49%
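THP-1 cells pretreated 1 hr with compounds (up to 57.5 uM final), then stimulated with LPS (250 ng/mL final) plus ATP (1.25 mM final); secreted IL-1B measured by AlphaLISA after 16 hr, decreased signal indicating inhibition.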
TDP1 cell noCPT = qHTS for Inhibitors of human tyrosyl-DNA phosphodiesterase 1 (TDP1): qHTS in cells in absence of CPT; DT40 Tdp1-/- hTDP1 cells, no CPT, ATP luminescence, 48 h; Potency, µM (highest dose often 46.2 µM), actives largely listed as inhibitors; 420,000 compounds, 15% hits; note: nearly all actives have a fitted effect of over 55% in size
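Stably hTDP1-transfected Tdp1-null chicken DT40 cells were treated with library compounds minus camptothecin and grown for at least 48 hr at 37 °C, after which cellular ATP was quantified by luminescence.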
HT1080NT lethal = kills 2HG-producing HT-1080-NT fibrosarcoma cells; AID 686970; 360,000 compounds, 1.6% hits; Potency, µM (top dose mostly 46.1 µM), hits mostly cytotoxic; HT-1080-NT fibrosarcoma viability, CellTiter-Glo ATP luminescence, 48 h;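 note: NT is the 2HG producing partner of a matched IDH1 knockdown line; nearly all actives have a fitted effect of over 55% in size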
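750 cells/well, RPMI + 5% FBS; 2 h settle, compound pin-transfer, 48 h at 37 degrees C. CellTiter-Glo 10 min RT, luminescence. Normalized to DMSO and media-only wells.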
DT40 TDP1 CPT = DT40-hTDP1 cell growth loss with CPT; chicken DT40 Tdp1-/-;hTDP1 cells + 20 nM CPT, ATP luminescence, 48 h; Potency, µM (doses to about 46.2 µM), usual class: inhibitors; 420,000 compounds, 12% hits; note: nearly all actives have a fitted effect of over 55% in size
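Cell growth measured by CellTiter-Glo luminescence after a minimum 48 h, 37 C compound exposure with 20 nM CPT in Tdp1-knockout DT40 cells stably expressing hTDP1, seeded 400/well; qHTS titration format.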
12-LOX inh = inhibitors of human 12S-lipoxygenase ALOX12; Potency, µM (titrated, usually from 108 µM), hits mostly inhibitors; purified 12hLO, xylenol orange hydroperoxide absorbance; P18054; 580,000 compounds, 1.1% hits
Target sequence (P18054 whole entry, looked up): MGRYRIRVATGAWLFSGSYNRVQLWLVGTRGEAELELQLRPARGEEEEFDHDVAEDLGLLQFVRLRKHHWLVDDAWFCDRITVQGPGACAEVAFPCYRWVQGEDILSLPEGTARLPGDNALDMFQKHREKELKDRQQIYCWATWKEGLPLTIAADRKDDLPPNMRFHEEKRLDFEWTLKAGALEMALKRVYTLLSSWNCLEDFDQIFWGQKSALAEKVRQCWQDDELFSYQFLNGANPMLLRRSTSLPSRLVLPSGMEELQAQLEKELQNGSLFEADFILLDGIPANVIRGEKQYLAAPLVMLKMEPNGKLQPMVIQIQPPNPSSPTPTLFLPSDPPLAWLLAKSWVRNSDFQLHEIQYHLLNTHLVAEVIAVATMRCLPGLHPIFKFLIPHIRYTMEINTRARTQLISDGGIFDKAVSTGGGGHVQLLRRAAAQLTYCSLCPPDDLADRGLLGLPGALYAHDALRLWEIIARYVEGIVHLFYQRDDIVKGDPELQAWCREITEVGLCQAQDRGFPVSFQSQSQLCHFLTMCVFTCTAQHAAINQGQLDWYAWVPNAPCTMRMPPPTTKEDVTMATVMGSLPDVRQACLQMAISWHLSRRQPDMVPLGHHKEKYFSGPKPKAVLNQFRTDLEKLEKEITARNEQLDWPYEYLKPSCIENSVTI
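Purified human 12hLO (150 nM final) in 25 mM Hepes, 0.01% Triton X-100, pH 7.0 was preincubated 15 min at room temperature with compound. Then 40 uM arachidonic acid was added, 30 min. Hydroperoxide was read by Fe-XO absorbance ratio 573/405 nm.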
Hits are given with their value; n = inactive; u = inconclusive; x = no result given. The sample as a whole holds a higher share of hits than the screen did. Unless noted, calls come from the whole dose curve; as a rule, active = well fitted curve in the direction sought with a large enough effect; inconclusive = small, poorly fitted or top-dose-only effect, or another doubt; inactive = no such curve, though single readings can be large; an effect the other way counts as inactive or inconclusive.

SMILES	HT1080 IDH1KD tx	IL1B secr inh	TDP1 cell noCPT	HT1080NT lethal	DT40 TDP1 CPT	12-LOX inh
CC(=O)Nc1ccc2[nH]cc(C(C(=O)O)N3CCN(c4ncccc4C#N)CC3)c2c1 (stereo unspecified)	x	x	x	x	x	n
C[C@@H]1CN([C@H](C)CO)S(=O)(=O)c2ccc(C#CC3CCCC3)cc2O[C@H]1CN(C)C(=O)Cc1ccccc1	u	-81	5.8µM	u	5.8µM	u
Cc1ccc(-c2nc(CNC(=O)[C@@H]3CCC[C@H](N)C3)[nH]c2-c2ccccn2)cc1	x	x	x	x	x	n
CN(Cc1nc2scc(-c3ccc(F)cc3)c2c(=O)[nH]1)Cc1cccs1	x	x	x	x	x	n
Fc1ccc(-c2nc3ccc(Cl)cn3c2Cc2ccccc2C(F)(F)F)cc1	n	n	u	n	u	n
O=C(CNc1cccc(Br)c1)Nc1ccc(S(=O)(=O)N2CCCCC2)cc1	u	n	u	u	21µM	n
CCCc1cc(=O)[nH]c(SCC(=O)Nc2sc3c(c2C#N)CCC(C)C3)n1 (stereo unspecified)	n	n	n	n	n	40µM
COc1ccc(NC(=O)CCCc2nnc3n(CCC(C)C)c(=O)c4sccc4n23)cc1Cl	x	x	21µM	x	u	u
Cc1noc(C)c1[S+](=O)([O-])N1CCCC2(C1)C(=NC1CCCCC1)NC(=O)N2c1cccnc1 (stereo unspecified)	x	x	x	x	x	n
Cc1ccc(/C=C2\CCC3=C2OC(N)=C(C#N)C3c2ccc(C)cc2)cc1 (stereo unspecified)	n	-70	6.5µM	n	4.6µM	x
Cc1ccc(OCC(=O)NCc2ccc(Cn3cccn3)cc2)c(C)c1	x	x	x	x	x	n
Cc1cc(NC(=O)[C@@H]2CCCN2S(=O)(=O)c2ccccc2)no1	x	x	x	x	x	n
CCc1c(C)nc2ncnn2c1Nc1ccccc1C	n	n	u	n	u	n
COc1ccc(N2C(N)=NC(N)=NC2(C)C)cc1	8.2µM	n	0.33µM	9.2µM	u	n
CCOc1ccc(CCNC(=O)C2CCN(C(=O)N3CC(CC)Oc4ccc(C)cc43)CC2)cc1 (stereo unspecified)	x	x	u	x	u	n
CCOc1ccc(NC(=S)NC(=O)/C=C/c2ccco2)cc1	n	n	18µM	n	u	n
COc1ccc(S(=O)(=O)N2CCN(Cc3ccco3)CC2)cc1	n	n	n	n	n	2.51µM
c1csc(CSc2nc3ccccc3s2)c1	n	n	n	n	n	n
COc1cc2c(c(OC)c1)C(c1ccccc1OC(C)C)CC(=O)N2 (stereo unspecified)	x	x	x	x	x	n
Cn1c(-c2ccc(F)cc2)cc2onc(-c3c(F)cccc3Cl)c2c1=O	n	n	u	n	13µM	n
CN(C)c1ncnc2sc(-c3ccccc3)cc12	n	-55	n	n	u	n
CC(C)C(=O)NCCNC(=O)c1cc(-c2ccncc2)nc2ccccc12	x	x	x	x	x	n
COc1ccc(CCNC(=O)C2CCN(S(=O)(=O)c3cccc4cccnc34)CC2)cc1OC	n	n	u	n	16µM	x
CCOc1ccc(C(=O)OCC(=O)NCC(F)(F)F)cc1	x	x	x	x	x	n
O=c1c2ccccc2nc(N/N=C/c2c(O)ccc3ccccc23)n1O	u	n	5.17µM	u	3.66µM	u
SMILES	HT1080 IDH1KD tx	IL1B secr inh	TDP1 cell noCPT	HT1080NT lethal	DT40 TDP1 CPT	12-LOX inh
COc1ccc(/C=C2\SC(=O)NC2=S)cc1OC	u	-73.7	u	u	10.3µM	39.8µM
CC1=NN(c2ccccc2)C(=O)/C1=C\c1cc(C)n(C)c1C	n	n	n	n	n	n
O=C1c2ccccc2N2C(=O)c3ccccc3C2N1Cc1ccco1 (stereo unspecified)	n	u	18.4µM	n	23.1µM	x
COc1ccc(C(=O)NC2CC2)cc1C	x	x	x	x	x	n
C/C(=N\NC(N)=O)c1ccc(Br)cc1	x	x	x	x	x	n
Nc1nc(=S)c2[nH]c(=S)[nH]c2[nH]1	u	n	n	n	n	7.94µM
Cc1cc(N2C(=O)C(O)=C(C(=O)c3ccc(C)o3)C2c2cccc(Cl)c2)no1 (stereo unspecified)	u	n	u	n	u	45µM
CCOC(=O)c1c(-c2ccccc2)csc1NC(=O)c1cc(-c2ccccc2OC)on1	n	n	u	n	u	u
O=C(NC(=S)N1CCN(c2ccc(Cl)cc2[N+](=O)[O-])CC1)c1cccs1	n	n	21µM	n	9.2µM	x
Cc1ccccc1Cn1cc(-c2ccncc2)cc1C(=O)NC1CC1	x	x	x	x	x	n
Cc1noc2nc(C(C)C)cc(C(=O)NC3CCCc4c3[nH]c3ccccc43)c12 (stereo unspecified)	x	x	x	x	x	31.6µM
CSc1ccccc1OCc1cc(C(=O)NCCn2nc(C)cc2C)no1	n	n	u	n	11.6µM	n
CS(=O)(=O)c1ccc(C(=O)OCC(=O)Nc2cc(C(F)(F)F)ccc2Cl)cc1[N+](=O)[O-]	x	x	u	x	11µM	x
CN(C)Cc1nc(SCC(=O)Nc2ccccc2)c2ccccc2n1	x	x	x	x	x	n
CCCC/C(C)=N/NC(=O)CN(c1ccc(Br)cc1)S(=O)(=O)c1ccccc1	n	n	n	n	n	n
CC(C)CNC(=O)c1ccc(COc2ccc(Cl)cc2Cl)o1	n	u	20.6µM	n	14.6µM	n
COc1ccccc1N1C(N)=NC(N)=NC1(C)C	n	n	u	n	n	n
Fc1ccccc1CSc1nnc(-c2cnccn2)n1Cc1ccco1	n	u	n	n	n	n
COc1ccc(N2CCN(C(CNC(=O)OCc3ccccc3)c3ccco3)CC2)cc1 (stereo unspecified)	n	-75.8	u	n	u	n
CCOC(=O)Cc1csc(NC(=O)Cc2c(C)c3c(OC)cc(C)cc3oc2=O)n1	x	x	x	x	x	n
CC1Cc2nc(SCC(=O)NCc3ccccc3)n(Cc3ccccc3)c(=O)c2S1 (stereo unspecified)	n	u	u	n	u	n
